The supplement of paper PMC10849652
About 7,900 targets were measured; listed, in parts, are those with a hit and a random draw of the rest. About 0.6% of all pairs of compound and target were hits.

Assays:
Test in all cases: log2 fold change, soluble protein after heating vs DMSO (PISA); higher = thermal stabilisation; K562 cells, 10 uM, 30 min; active = over 0.2 and 3.5 SD of the protein, either way, in both replicates (recomputed)
IRAK-1-4 Inhibitor I = compound: C1COCCN1CCN2C3=CC=CC=C3N=C2NC(=O)C4=CC(=CC=C4)[N+](=O)[O-] [IRAK-1-4 Inhibitor I]
How it was run: (§1)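 For each measurement, 10 μM compound was applied for 30 min to K562 cells at 2×10^6 cells/mL. Aliquots were heated for 3 min across 48°C-58°C, pooled, and extracted in PBS with 0.5% NP-40 at 4°C; the supernatant after 21,000xg for 90 min was soluble protein. This was quantified by TMTpro 16plex LC-MS/MS with channel sums equalised, and thermal stability was reported relative to control samples from duplicates, on a log2 fold-change scale.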

ibrutinib = compound: C=CC(=O)N1CCC[C@@H](n2nc(-c3ccc(Oc4ccccc4)cc3)c3c(N)ncnc32)C1 [ibrutinib]
How it was run: as §1

[1] = compound: CC(=O)c1cnc2ccc(-c3cc(Cl)c(O)c(Cl)c3)nc2c1N[C@H]1CC[C@H](CN(C)C)CC1
How it was run: as §1

ralimetinib = compound: CC(C)(C)Cn1c(N)nc2ccc(-c3[nH]c(C(C)(C)C)nc3-c3ccc(F)cc3)nc21 [ralimetinib]
How it was run: as §1

[2] = compound: CC(C)(O)CC(=O)NCCn1ccc2ncnc(Nc3ccc(Oc4cccc(C(F)(F)F)c4)c(Cl)c3)c21
How it was run: as §1

[3] = compound: CC(C)C1=C2N=C(C=C(N2N=C1)NCC3=CC=CC=C3)NCCCCCCN
How it was run: as §1

[4] = compound: CC(C)C[C@@H](C=O)NC(=O)[C@H](CC(C)C)NC(=O)[C@H](CC(C)C)NC(=O)OCc1ccccc1
How it was run: as §1

pinometostat = compound: CC(C)N(C[C@H]1O[C@@H](n2cnc3c(N)ncnc32)[C@H](O)[C@@H]1O)[C@H]1C[C@@H](CCc2nc3cc(C(C)(C)C)ccc3[nH]2)C1 [pinometostat]
How it was run: as §1

[5] = compound: CC1=C(C(CC(=O)N1)C2=CC=C(C=C2)C(F)(F)F)C(=O)NC3=C(C=C4C(=C3)C=NN4)F
How it was run: as §1

[6] = compound: CC1=C(C2=C(C=C1)C(=O)C3=CC=CC=C3N2CCCN)C
How it was run: as §1

[7] = compound: CC1=C(C=C(C=C1)NC(=O)C2=CC(=CC=C2)C(C)(C)C#N)NC3=CC4=C(C=C3)N=CN(C4=O)C
How it was run: as §1

[8] = compound: CC1=C(C=C(C=C1)NC(=O)C2=CC(=CC=C2)N(C)C)NC(=O)C3=CC=C(C=C3)O
How it was run: as §1

[9] = compound: CC1=CC=C(C=C1)SC2=C3C=C(SC3=CN=C2)C(=O)N
How it was run: as §1

[10] = compound: CC1=NC(=CC=C1)C2=C(N=C(N2)C(C)(C)C)C3=CC4=NC=CN=C4C=C3
How it was run: as §1

Nexturastat A = compound: CCCCN(Cc1ccc(C(=O)NO)cc1)C(=O)Nc1ccccc1 [Nexturastat A]
How it was run: as §1

vemurafenib = compound: CCCS(=O)(=O)Nc1ccc(F)c(C(=O)c2c[nH]c3ncc(-c4ccc(Cl)cc4)cc23)c1F [vemurafenib]
How it was run: as §1

[11] = compound: CCCS(=O)(=O)Nc1ccc(F)c(C(=O)c2c[nH]c3ncc(Cl)cc23)c1F
How it was run: as §1

[12] = compound: CCCc1cc(C)[nH]c(=O)c1CNC(=O)c1cc(-c2ccnc(N3CCN(C)CC3)c2)cc2c1cnn2C(C)C
How it was run: as §1

givinostat = compound: CCN(CC)Cc1ccc2cc(COC(=O)Nc3ccc(C(=O)NO)cc3)ccc2c1 [givinostat]
How it was run: as §1

barasertib = compound: CCN(CCCOc1ccc2c(Nc3cc(CC(=O)Nc4cccc(F)c4)[nH]n3)ncnc2c1)CCOP(=O)(O)O [barasertib]
How it was run: as §1

Measured: log2 fold change

EXOC4 (UniProt Q96A65)
inactive: IRAK-1-4 Inhibitor I -0.123 | ibrutinib -0.028 | [1] -0.007 | ralimetinib 0.024 | [2] -0.099 | [4] 0.04 | pinometostat 0.143 | [5] 0.035 | [6] -0.01 | [7] -0.021 | [8] 0.029 | [9] 0.021 | [10] 0.001 | Nexturastat A 0.209 | vemurafenib -0.003 | [11] 0.098 | [12] 0.01 | givinostat 0.133 | barasertib 0.139
active: [3] -0.442

DBNL isoform 3 (UniProt Q9UJU6)
Sequence of UniProt Q9UJU6 (Q9UJU6 whole entry, looked up): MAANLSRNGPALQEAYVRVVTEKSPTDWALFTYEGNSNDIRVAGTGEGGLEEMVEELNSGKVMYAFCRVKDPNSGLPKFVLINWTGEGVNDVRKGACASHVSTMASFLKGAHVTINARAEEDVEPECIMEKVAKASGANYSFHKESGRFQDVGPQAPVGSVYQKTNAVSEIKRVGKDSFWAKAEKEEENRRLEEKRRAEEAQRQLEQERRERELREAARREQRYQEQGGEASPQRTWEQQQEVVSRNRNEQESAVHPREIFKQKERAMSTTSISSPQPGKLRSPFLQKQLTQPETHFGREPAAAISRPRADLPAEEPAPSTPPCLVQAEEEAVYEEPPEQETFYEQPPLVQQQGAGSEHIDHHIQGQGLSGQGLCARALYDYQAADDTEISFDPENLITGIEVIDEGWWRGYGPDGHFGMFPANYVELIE
inactive: IRAK-1-4 Inhibitor I -0.075 | ibrutinib -0.122 | [1] 0.006 | ralimetinib -0.015 | [2] -0.132 | [3] -0.136 | [4] -0.007 | pinometostat -0.044 | [5] -0.02 | [6] -0.066 | [7] -0.051 | [8] -0.019 | [9] 0.011 | [10] 0.113 | Nexturastat A -0.082 | vemurafenib 0.07 | [11] 0.1 | [12] -0.006 | givinostat 0.036 | barasertib 0.045

DDX4 (UniProt Q9NQI0)
inactive: IRAK-1-4 Inhibitor I -0.033 | ibrutinib -0.046 | [1] -0.035 | ralimetinib -0.063 | [2] 0.203 | [3] 0.02 | [4] 0.239 | pinometostat 0.24 | [5] 0.03 | [6] 0.033 | [7] -0.451 | [8] 0.035 | [9] -0.328 | [10] -0.336 | Nexturastat A 0.263 | vemurafenib -0.569 | [11] -0.447 | [12] 0.327 | givinostat 0.271 | barasertib -0.094

CYP51A1 (UniProt Q16850)
active: [3] 0.782
inactive: IRAK-1-4 Inhibitor I -0.129 | ibrutinib 0.039 | [1] -0.028 | ralimetinib 0.064 | [2] 0.245 | [4] 0.07 | pinometostat 0.045 | [5] -0.013 | [6] -0.006 | [7] 0.063 | [8] -0.036 | [9] -0.098 | [10] -0.133 | Nexturastat A 0.024 | vemurafenib 0.029 | [11] -0.015 | [12] 0.07 | givinostat 0.007 | barasertib 0.01

ECPAS (UniProt Q5VYK3)
Sequence of UniProt Q5VYK3 (Q5VYK3 whole entry, looked up): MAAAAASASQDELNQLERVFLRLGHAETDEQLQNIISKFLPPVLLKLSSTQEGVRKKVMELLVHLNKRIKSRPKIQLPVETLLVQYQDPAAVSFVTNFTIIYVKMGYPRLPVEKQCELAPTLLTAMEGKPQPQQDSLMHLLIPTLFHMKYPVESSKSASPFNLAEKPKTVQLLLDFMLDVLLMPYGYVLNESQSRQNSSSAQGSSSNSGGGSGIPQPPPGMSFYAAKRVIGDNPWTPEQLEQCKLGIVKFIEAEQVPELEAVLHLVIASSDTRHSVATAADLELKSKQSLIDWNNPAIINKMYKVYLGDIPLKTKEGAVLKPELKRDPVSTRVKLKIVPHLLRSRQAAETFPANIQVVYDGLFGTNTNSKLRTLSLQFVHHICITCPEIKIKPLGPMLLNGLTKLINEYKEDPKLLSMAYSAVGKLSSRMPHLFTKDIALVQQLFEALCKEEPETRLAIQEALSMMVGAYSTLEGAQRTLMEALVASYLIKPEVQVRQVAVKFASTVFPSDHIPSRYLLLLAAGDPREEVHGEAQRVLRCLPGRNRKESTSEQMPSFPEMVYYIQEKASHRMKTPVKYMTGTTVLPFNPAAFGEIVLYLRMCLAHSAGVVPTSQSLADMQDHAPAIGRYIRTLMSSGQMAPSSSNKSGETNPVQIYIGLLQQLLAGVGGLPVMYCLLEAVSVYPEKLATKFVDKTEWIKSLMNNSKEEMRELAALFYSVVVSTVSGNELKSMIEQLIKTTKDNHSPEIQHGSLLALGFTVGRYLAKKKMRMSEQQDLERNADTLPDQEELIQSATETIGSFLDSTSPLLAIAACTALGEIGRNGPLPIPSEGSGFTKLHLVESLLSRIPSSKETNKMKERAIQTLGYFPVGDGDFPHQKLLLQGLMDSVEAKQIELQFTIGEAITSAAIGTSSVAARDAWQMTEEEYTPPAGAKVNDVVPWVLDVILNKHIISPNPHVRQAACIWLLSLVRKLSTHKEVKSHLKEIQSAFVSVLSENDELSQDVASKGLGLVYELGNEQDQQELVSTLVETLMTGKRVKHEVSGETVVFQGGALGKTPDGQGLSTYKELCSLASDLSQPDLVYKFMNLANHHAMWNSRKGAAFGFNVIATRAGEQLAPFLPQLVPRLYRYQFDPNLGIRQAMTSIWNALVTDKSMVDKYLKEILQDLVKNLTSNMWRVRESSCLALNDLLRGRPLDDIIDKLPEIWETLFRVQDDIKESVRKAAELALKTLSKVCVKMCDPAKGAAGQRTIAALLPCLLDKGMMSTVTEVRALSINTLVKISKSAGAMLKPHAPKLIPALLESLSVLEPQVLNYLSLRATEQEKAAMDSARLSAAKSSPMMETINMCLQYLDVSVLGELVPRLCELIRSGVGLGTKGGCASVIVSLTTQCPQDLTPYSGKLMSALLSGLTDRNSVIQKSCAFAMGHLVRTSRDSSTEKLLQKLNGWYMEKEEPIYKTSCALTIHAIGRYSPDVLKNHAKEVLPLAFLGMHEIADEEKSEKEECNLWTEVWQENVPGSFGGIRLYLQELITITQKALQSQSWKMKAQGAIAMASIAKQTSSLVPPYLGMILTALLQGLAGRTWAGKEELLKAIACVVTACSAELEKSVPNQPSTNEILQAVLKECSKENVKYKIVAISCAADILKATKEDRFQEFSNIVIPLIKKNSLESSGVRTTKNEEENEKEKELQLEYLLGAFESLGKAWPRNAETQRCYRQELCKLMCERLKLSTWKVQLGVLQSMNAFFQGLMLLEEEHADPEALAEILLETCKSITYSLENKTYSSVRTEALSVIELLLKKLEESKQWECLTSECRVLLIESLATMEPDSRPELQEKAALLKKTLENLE
inactive: IRAK-1-4 Inhibitor I -0.117 | ibrutinib -0.09 | [1] 0.009 | ralimetinib 0.082 | [2] -0.139 | [3] -0.094 | pinometostat 0.055 | [5] 0.021 | [6] 0.092 | [7] 0.008 | [8] -0.06 | [9] 0.016 | [10] 0.02 | Nexturastat A 0.049 | vemurafenib 0.084 | [11] 0.059 | [12] 0.051 | givinostat 0.118 | barasertib 0.037
active: [4] 0.564

DCAF13 (UniProt Q9NV06)
inactive: IRAK-1-4 Inhibitor I -0.079 | ibrutinib 0.019 | [1] 0.101 | ralimetinib 0.077 | [2] 0.032 | [3] -0.078 | [4] 0.165 | pinometostat 0.263 | [5] 0.037 | [6] -0.33 | [7] -0.038 | [8] 0.007 | [9] -0.123 | [10] -0.067 | Nexturastat A 0.205 | vemurafenib -0.117 | [11] -0.062 | [12] 0.089 | givinostat 0.017 | barasertib -0.084

DDX39A (UniProt O00148)
inactive: IRAK-1-4 Inhibitor I -0.034 | ibrutinib 0.099 | [1] -0.224 | ralimetinib 0.003 | [2] -0.142 | [4] 0.042 | pinometostat 0.075 | [5] 0.092 | [6] -0.28 | [7] -0.018 | [8] -0.016 | [9] 0.02 | [10] 0.027 | Nexturastat A 0.015 | vemurafenib 0.004 | [11] 0.017 | [12] 0.074 | givinostat 0.076 | barasertib 0.035
active: [3] -0.327

DTYMK (UniProt P23919)
inactive: IRAK-1-4 Inhibitor I 0.076 | ibrutinib -0.003 | [1] -0.02 | ralimetinib -0.056 | [2] -0.178 | [3] -0.029 | [4] -0.013 | pinometostat 0.039 | [5] -0.01 | [6] 0.084 | [7] -0.001 | [8] 0.05 | [9] 0 | [10] 0.015 | Nexturastat A -0.009 | vemurafenib -0.017 | [11] -0.069 | [12] -0.1 | givinostat -0.007 | barasertib -0.011

DYRK1A isoform 2 (UniProt Q13627)
active: [1] -0.358
inactive: IRAK-1-4 Inhibitor I -0.001 | ibrutinib -0.009 | ralimetinib -0.046 | [2] -0.042 | [3] -0.254 | [4] 0.064 | pinometostat 0.055 | [5] -0.014 | [6] 0.144 | [7] -0.025 | [8] 0.061 | [9] 0.003 | [10] -0.005 | Nexturastat A -0.032 | vemurafenib -0.021 | [11] -0.024 | [12] -0.019 | givinostat 0.038 | barasertib 0.004

DAB2 (UniProt P98082)
Sequence of UniProt P98082 (P98082 whole entry, looked up): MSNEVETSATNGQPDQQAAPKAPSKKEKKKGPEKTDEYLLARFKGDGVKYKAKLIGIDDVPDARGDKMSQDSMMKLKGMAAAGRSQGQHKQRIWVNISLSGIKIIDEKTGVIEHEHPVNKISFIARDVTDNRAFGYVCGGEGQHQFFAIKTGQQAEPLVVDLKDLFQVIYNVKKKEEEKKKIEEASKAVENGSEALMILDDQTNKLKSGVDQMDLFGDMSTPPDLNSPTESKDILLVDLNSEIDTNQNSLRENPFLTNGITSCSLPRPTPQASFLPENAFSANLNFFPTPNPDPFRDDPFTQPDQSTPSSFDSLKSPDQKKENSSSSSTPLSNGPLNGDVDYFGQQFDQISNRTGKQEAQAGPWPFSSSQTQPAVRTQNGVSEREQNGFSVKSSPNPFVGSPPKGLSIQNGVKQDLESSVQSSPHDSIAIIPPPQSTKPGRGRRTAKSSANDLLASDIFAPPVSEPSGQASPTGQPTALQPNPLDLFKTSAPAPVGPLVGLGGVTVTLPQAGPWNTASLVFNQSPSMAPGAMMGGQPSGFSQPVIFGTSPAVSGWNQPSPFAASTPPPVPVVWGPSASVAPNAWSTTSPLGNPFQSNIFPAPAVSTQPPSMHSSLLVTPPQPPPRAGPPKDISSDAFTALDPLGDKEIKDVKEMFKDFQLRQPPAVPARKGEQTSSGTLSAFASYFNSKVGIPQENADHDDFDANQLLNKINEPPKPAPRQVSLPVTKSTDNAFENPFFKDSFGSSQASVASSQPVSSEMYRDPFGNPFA
inactive: IRAK-1-4 Inhibitor I -0.009 | ibrutinib 0.004 | [1] -0.093 | ralimetinib 0.082 | [2] -0.119 | [3] -0.02 | [4] 0.138 | pinometostat 0.049 | [5] -0.031 | [6] -0.075 | [7] 0.016 | [8] 0.015 | [9] -0.03 | [10] -0.046 | Nexturastat A 0.058 | vemurafenib -0.033 | [11] 0.064 | [12] 0.036 | givinostat 0.109 | barasertib 0.072

DHX36 (UniProt Q9H2U1)
inactive: IRAK-1-4 Inhibitor I -0.053 | ibrutinib 0.014 | [1] 0.001 | ralimetinib 0.111 | [2] 0.009 | [3] -0.025 | [4] 0.056 | pinometostat 0.153 | [5] 0.031 | [6] -0.206 | [7] 0.015 | [8] 0 | [9] -0.034 | [10] -0.033 | Nexturastat A 0.111 | vemurafenib 0.012 | [11] 0.02 | [12] -0.005 | givinostat -0.031 | barasertib -0.064

EIF4A1 (UniProt P60842)
Sequence of UniProt P60842 (P60842 whole entry, looked up): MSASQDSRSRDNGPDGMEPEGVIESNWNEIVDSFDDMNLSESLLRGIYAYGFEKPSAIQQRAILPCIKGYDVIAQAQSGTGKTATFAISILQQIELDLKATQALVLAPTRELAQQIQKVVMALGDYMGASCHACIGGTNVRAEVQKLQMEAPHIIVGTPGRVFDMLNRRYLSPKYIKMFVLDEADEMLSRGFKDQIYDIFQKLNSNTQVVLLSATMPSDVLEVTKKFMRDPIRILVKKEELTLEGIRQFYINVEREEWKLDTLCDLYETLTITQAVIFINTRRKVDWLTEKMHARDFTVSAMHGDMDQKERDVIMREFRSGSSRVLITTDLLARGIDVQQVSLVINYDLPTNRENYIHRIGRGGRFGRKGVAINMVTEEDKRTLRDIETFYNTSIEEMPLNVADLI
inactive: IRAK-1-4 Inhibitor I -0.008 | ibrutinib -0.022 | [1] -0.131 | ralimetinib 0.026 | [2] -0.151 | [3] -0.124 | [4] -0.001 | pinometostat 0.016 | [5] -0.011 | [6] 0.017 | [7] 0.106 | [8] -0.017 | [9] 0.061 | [10] 0.049 | Nexturastat A -0.115 | vemurafenib 0.055 | [11] 0.089 | [12] 0.151 | givinostat 0.06 | barasertib 0.026

DDX11 (UniProt Q96FC9)
Sequence of UniProt Q96FC9 (Q96FC9 whole entry, looked up): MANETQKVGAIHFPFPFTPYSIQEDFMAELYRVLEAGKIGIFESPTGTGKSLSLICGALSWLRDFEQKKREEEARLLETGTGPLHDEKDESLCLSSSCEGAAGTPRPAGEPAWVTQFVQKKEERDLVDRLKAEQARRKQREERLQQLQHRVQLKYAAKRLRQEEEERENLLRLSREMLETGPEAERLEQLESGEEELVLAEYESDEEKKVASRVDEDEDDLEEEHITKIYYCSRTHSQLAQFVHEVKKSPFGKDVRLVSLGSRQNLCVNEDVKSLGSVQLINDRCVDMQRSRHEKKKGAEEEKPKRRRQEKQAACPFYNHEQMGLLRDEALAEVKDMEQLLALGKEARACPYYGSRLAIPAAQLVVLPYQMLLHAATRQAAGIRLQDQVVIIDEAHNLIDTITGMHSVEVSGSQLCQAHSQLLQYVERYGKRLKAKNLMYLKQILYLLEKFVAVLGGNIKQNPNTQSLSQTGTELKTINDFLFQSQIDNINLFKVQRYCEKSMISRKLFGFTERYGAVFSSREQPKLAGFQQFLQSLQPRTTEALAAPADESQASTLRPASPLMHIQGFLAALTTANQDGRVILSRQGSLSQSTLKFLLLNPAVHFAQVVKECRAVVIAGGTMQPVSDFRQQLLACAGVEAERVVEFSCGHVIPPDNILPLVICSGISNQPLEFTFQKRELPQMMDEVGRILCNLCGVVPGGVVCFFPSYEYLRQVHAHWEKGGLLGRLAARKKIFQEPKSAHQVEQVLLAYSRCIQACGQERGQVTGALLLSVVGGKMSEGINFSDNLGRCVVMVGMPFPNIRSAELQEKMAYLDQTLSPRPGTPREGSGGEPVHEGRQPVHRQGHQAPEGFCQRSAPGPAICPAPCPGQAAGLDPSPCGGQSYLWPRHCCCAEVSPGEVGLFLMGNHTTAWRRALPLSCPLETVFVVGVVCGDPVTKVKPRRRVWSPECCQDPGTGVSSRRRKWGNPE
inactive: IRAK-1-4 Inhibitor I 0.152 | ibrutinib 0.001 | [1] -0.119 | ralimetinib -0.033 | [2] -0.003 | [3] 0.022 | [4] 0.09 | pinometostat -0.316 | [5] -0.02 | [6] 0.023 | [7] -0.04 | [8] 0.052 | [9] -0.035 | [10] 0.043 | Nexturastat A -0.011 | vemurafenib -0.072 | [11] 0 | [12] -0.006 | givinostat -0.029 | barasertib 0.125

CTSH (UniProt P09668)
Sequence of UniProt P09668 (P09668 whole entry, looked up): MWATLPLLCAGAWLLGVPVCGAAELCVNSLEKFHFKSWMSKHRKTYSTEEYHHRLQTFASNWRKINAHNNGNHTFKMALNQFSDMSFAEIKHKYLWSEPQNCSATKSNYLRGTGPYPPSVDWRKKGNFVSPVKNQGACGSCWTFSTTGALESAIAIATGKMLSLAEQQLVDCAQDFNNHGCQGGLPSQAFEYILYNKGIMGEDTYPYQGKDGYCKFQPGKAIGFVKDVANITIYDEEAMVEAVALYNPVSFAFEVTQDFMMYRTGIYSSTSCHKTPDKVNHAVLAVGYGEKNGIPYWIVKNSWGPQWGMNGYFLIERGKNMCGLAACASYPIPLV
inactive: IRAK-1-4 Inhibitor I 0.009 | ibrutinib 0.034 | [1] 0.005 | ralimetinib 0.104 | [2] 0.005 | [3] -0.142 | [4] -0.016 | pinometostat -0.06 | [5] 0.009 | [6] -0.043 | [7] -0.007 | [8] 0.066 | [9] 0.013 | [10] 0.093 | Nexturastat A -0.047 | vemurafenib 0.023 | [11] -0.034 | [12] 0.157 | givinostat 0.003 | barasertib -0.019

ESS2 (UniProt Q96DF8)
inactive: IRAK-1-4 Inhibitor I 0.032 | ibrutinib 0.025 | [1] 0.031 | ralimetinib -0.009 | [2] 0.013 | [3] 0.002 | [4] 0.136 | pinometostat 0.056 | [5] 0.099 | [6] -0.021 | [7] -0.085 | [8] 0.091 | [9] -0.024 | [10] -0.018 | Nexturastat A 0.032 | vemurafenib -0.01 | [11] -0.013 | [12] -0.075 | givinostat -0.01 | barasertib -0.025

FAM177A1 isoform 2 (UniProt Q8N128)
Sequence of UniProt Q8N128 (Q8N128 whole entry, looked up): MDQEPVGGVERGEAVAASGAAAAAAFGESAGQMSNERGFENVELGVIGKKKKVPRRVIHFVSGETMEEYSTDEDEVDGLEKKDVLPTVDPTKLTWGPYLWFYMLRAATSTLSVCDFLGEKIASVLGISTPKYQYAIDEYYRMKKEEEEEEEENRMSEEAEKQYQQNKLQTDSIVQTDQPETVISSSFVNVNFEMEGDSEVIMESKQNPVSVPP
inactive: IRAK-1-4 Inhibitor I 0.042 | ibrutinib 0.038 | [1] 0.033 | ralimetinib 0 | [2] -0.242 | [3] -0.245 | [4] 0.029 | pinometostat 0.081 | [5] 0.062 | [6] -0.019 | [7] -0.071 | [8] 0.152 | [9] 0.101 | [10] 0.039 | Nexturastat A -0.064 | vemurafenib -0.061 | [11] 0.014 | [12] -0.02 | givinostat -0.045 | barasertib 0.037
